D2 ag-1 – Beta-Arrestin HTS for Positive Allosteric Modulators of the Human D2 Dopamine Receptor: Agonists. D(2) dopamine receptor (Homo sapiens), P14416. DiscoveRx PathHunter D2 beta-arrestin, luminescence, 90 min; 100% = 57 uM dopamine signal. activation, % (no concentration beside the values). actives 0.084% (n = 360,000); in the data active = activation above about 40%; inconclusive = between about 15% and that limit
Target sequence (P14416 whole entry, looked up): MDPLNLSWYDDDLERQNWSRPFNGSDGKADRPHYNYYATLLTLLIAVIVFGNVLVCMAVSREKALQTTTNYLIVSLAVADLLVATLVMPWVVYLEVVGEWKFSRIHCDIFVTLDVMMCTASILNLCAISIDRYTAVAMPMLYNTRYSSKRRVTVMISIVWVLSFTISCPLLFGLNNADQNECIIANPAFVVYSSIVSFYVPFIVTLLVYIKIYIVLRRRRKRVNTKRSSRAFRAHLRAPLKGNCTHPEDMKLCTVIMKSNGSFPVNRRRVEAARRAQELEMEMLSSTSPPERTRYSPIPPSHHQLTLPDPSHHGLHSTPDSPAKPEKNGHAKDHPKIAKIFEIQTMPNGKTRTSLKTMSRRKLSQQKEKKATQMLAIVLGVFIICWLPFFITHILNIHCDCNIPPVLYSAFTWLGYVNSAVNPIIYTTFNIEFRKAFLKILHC
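DiscoveRx PathHunter D2 beta-arrestin cells (2,100/well) attached overnight, then compound-stimulated 90 min at 37 C in HBSS/10 mM HEPES/0.1% Tween-20 buffer; beta-galactosidase complementation read by luminescence after 1 h at ambient temperature. Dopamine 57 uM final (EC100) as control.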
D2 antagonist – HTS Assay for Allosteric Antagonists of the Human D2 Dopamine Receptor: Primary Screen for Antagonists; D(2) dopamine receptor (Homo sapiens), P14416; HEK293 TREx D2 cells, calcium flux, dopamine EC80; inhibition, % at 10 µM; actives 2% (n = 340,000); AID 485344, 2010; in the data active = inhibition above about 30%; inactive = below that, where a call was filed; note: 0% is about no effect
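Calcium mobilization kinetics were recorded at 1 s intervals in tetracycline-induced HEK293 T-REx D2 cells, first for 180 s after compound addition and then 180 s after EC80 dopamine.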
D2 PAM-1 – Beta-Arrestin HTS for Positive Allosteric Modulators of the Human D2 Dopamine Receptor: Potentiators. D(2) dopamine receptor (Homo sapiens), P14416. DiscoveRx D2 beta-arrestin cells, luminescence, 90 min; 100% = 57 uM dopamine signal. potentiation, % (no concentration beside the values). actives 0.23% (n = 360,000). AID 624464, 2012; in the data active = potentiation above about 50%; inconclusive = mostly about 30% to 49%
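D2 cells co-treated with compound plus 50 nM dopamine (EC20) for 90 min at 37 deg C to detect potentiation. Beta-arrestin recruitment was read as enzyme-fragment luminescence after 1 h at ambient temperature. Full response was set by 57 uM dopamine.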
D2 ag-2 – HTS Assay for Allosteric Agonists of the Human D2 Dopamine Receptor: Primary Screen for Agonists. D(2) dopamine receptor (Homo sapiens), P14416. HEK293 T-REx D2 cells, calcium flux agonist mode. activation, % at 2 µM. actives 0.53% (n = 340,000);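 active = activation over 3 SD above normal in the single-dose calcium agonist read, cut at about 30% in these data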; note: 0% is about no effect
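Tetracycline-induced HEK293 Trex cells with D2 receptor force-coupled to calcium signaling, plated overnight at 30 C and loaded with no-wash calcium dye. Calcium flux read kinetically for 180 s after compound addition; responses flag agonists.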
D2 PAM-2 – HTS Assay for Positive Allosteric Modulators of the Human D2 Dopamine Receptor: Primary Screen for Potentiators; D(2) dopamine receptor (Homo sapiens), P14416; HEK293 T-REx D2, calcium flux, EC20 dopamine potentiation; actives 0.34% (n = 340,000); potentiation, % at 10 µM;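 active = potentiation over 3 SD above the plate norm, cut at about 30% in these data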; note: 0% is about no effect
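Primary screen. Calcium kinetics in induced HEK293 T-REx D2 cells: compound pre-addition 180 s, EC20 dopamine, 180 s more.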
* = called active by the depositor; ? = inconclusive; . = no result given; ! = not confirmed by another sample. This is a sample that favours compounds with a hit; in the whole collection about 2.4% have one here.

SMILES | D2 ag-1 | D2 antagonist | D2 PAM-1 | D2 ag-2 | D2 PAM-2
CC1(C)CC(=O)C(C(C2=C(O)CC(C)(C)CC2=O)c2ccc([N+](=O)[O-])cc2)C(=O)C1 (stereo not given) | -0.4 | 33.1* | -7.7 | -0.1 | 2.6
CC(C)NS(=O)(=O)c1ccc(OCC(=O)N2CCc3ccccc3C2)cc1 | 2.1 | 30.4* | -4.1 | -0.8 | 5.0
Cc1ccc(S(=O)(=O)N2CCCc3cc(NC(=O)c4ccc(C(C)(C)C)cc4)ccc32)cc1 | . | . | . | -3.3 | 7.3
CSc1cccc(NC(=O)c2ccc3c(c2)c(C)c(C)n3Cc2ccc(F)cc2)c1 | . | . | . | 0.5 | -1.2
O=C(CN1CCc2ccccc21)NC(=O)NC1CCCCC1 | -3.3 | 32.6* | -12.8 | -0.5 | -16.0
CN1/C(=C\C(=O)c2cccnc2)C(C)(C)c2ccccc21 | -1.8 | 32.3* | -7.8 | -0.6 | 2.9
O=C(CCCn1c(=O)c2ccccc2n(Cc2cccc(F)c2)c1=O)NC1CCN(Cc2ccccc2)CC1 | . | 39.6* | . | 18.0 | -19.7
Cc1cccc(OCCN2CCOCC2)c1C | -0.9 | 41.1* | -0.5 | 23.8 | -12.1
O=C(CSc1nnc2scc(-c3ccccc3)n12)c1ccc2c(c1)OCCO2 | 0.1 | 30.9* | 2.9 | -1.0 | -7.8
COc1cc(NC(=O)CCn2c(=O)oc3ccccc32)cc(OC)c1OC | 3.9 | -21.5 | -3.6 | 0.9 | 34.3*!
COc1ccccc1CNC(=O)c1cc2c(=O)oc3ccc(C)cc3c2s1 | . | . | . | -0.6 | -6.1
Cc1c(CC(=O)N[C@@H](C)C(=O)O)c(=O)oc2cc3c(cc12)CCC(C)(C)O3 | -2.4 | 36.3* | -2.8 | -0.1 | -6.3
COc1cc(NC(=O)CSc2cc(=O)n(C)c3ccccc23)cc(OC)c1OC | . | . | . | 0.0 | -7.1
Fc1cccc(Cl)c1CNCCSc1nnnn1-c1ccccc1 | . | . | . | -0.6 | -9.8
COC(=O)c1ccc(C(c2c(N)n(CC(C)C)c(=O)[nH]c2=O)N2CCN(c3ccccc3)CC2)cc1 (stereo not given) | 0.8 | . | -2.8 | . | .
COc1ccc(CC(=O)Nc2nncs2)cc1OC | 0.8 | -7.6 | 11.1 | 1.1 | -5.1
N#Cc1ccc(COc2cccc3cccnc23)cc1 | 1.3 | -6.9 | 0.3 | 0.4 | 31.3*
O=C(NC12CC3CC(CC(C3)C1)C2)C1CCCN1C(=O)NC1CCCCC1 (stereo not given) | -1.5 | -12.1 | -5.7 | 1.3 | 14.1
CCc1ccc(CCC(=O)Nc2ccc(Cl)cc2)o1 | 1.1 | 41.5* | -5.0 | -1.0 | -11.7
CCOc1ccc(-c2nnc(NC(=O)Cc3ccc(OC)cc3)o2)cc1 | -3.6 | 35.0* | -6.7 | 0.0 | -7.7
CCN(CC)CC(=O)Nc1cc(N(C)C)nc2ccccc12 | -1.8 | 1.3 | -7.2 | -0.3 | -12.7
Cc1ccc(CCNC(=O)CCN2N=C(c3ccc(C)cc3)CCC2=O)cc1 | . | . | . | . | 9.0
Cc1ccccc1NC(=O)CSc1ccc(-c2cccs2)nn1 | . | . | . | 0.2 | 6.0
COC(=O)c1c(SCC(=O)Nc2ccccc2OC)[nH]c2ccccc2c1=O | . | . | . | . | 5.1
CCc1ccc(C(=O)NNC(=O)Cn2c(=O)cnc3ccccc32)cc1 | -2.8 | -11.8 | -3.2 | 0.0 | 5.6
SMILES | D2 ag-1 | D2 antagonist | D2 PAM-1 | D2 ag-2 | D2 PAM-2
CCCCNc1nc2ccccc2n1CC(=O)N1CCc2ccccc2C1 | -5.7 | 52.9* | -26.7 | -0.1 | -24.4
Cc1sc2ncnc(NCC3(N4CCOCC4)CCCCC3)c2c1C | -2.4 | 1.9 | -3.1 | 0.6 | 30.1*
Cc1ccc(C(=O)CN(C(=O)c2ccc(Cl)cc2)N2C(=O)c3ccccc3C2=O)cc1 | -0.7 | -7.3 | -2.8 | -0.7 | -1.7
Cc1cc(C)c(Cn2c3ccccc3c3cnn(CC(=O)NCCc4ccccc4)c(=O)c32)c(C)c1 | . | . | . | -0.9 | -3.8
Cc1ccc(-c2nn(-c3ccc(F)cc3F)c3c2cnc2c(F)cccc23)cc1 | . | . | . | 0.8 | 0.2
CCOc1cc(C)c(Cl)cc1S(=O)(=O)N(C)C | 0.2 | 48.7* | -2.9 | 0.2 | 6.6
COc1ccc(CN2CCN(Cc3ccco3)CC2)cc1 | 0.1 | . | -9.7 | . | .
Cc1cc(C)nc(NN2C(=O)/C(=C/c3ccc(O)cc3)SC2=S)n1 | -7.4 | 44.7* | -18.4 | 8.9 | 8.3
COc1ccc(-c2cn[nH]c2-c2ccc(OCc3ccc([N+](=O)[O-])cc3)cc2O)cc1 | 11.9 | . | 52.3* | . | .
Cc1ccc2nc(-c3cccs3)c(Nc3c(C)cccc3C)n2c1 | . | . | . | -0.1 | .
COc1ccc(-c2cc3ccccc3n2CC(O)CN2CCCCC2)cc1 (stereo not given) | -0.2 | 42.9* | -23.5 | 0.6 | -22.2
COc1ccc(OC)c(NC(=O)CSc2nncc(=O)n2N)c1 | -4.1 | 36.0* | -9.3 | 0.8 | -14.6
Cn1c(Cl)c(/C=N/OC(=O)c2ccc(Cl)cc2)c2ccccc21 | 0.6 | 56.1* | -1.9 | 0.0 | -3.2
O=C1/C(=C\c2cc([N+](=O)[O-])ccc2O)SC(=S)N1Cc1ccc(Cl)cc1 | -7.3 | -14.2 | -13.2 | 89.5* | 3.6
O=C(COc1ccccc1)OCC(=O)c1ccc(S(=O)(=O)N2CCCCC2)cc1 | -9.2 | 30.9* | -34.7 | 0.3 | 2.3
CC12C(=O)N(c3cccc4cccnc34)C(=O)C1C1C=CC2C1 (stereo not given) | -0.4 | -5.1 | -2.6 | -0.7 | -2.3
Cc1nnc(NC(=O)C2CCN(S(=O)(=O)c3cc([N+](=O)[O-])ccc3Cl)CC2)o1 | ? | 14.2 | 2.3 | -0.6 | -4.9
Cc1ccc(NC(=O)CC2S/C(=N/N=C/C=C/c3ccccc3)NC2=O)cc1Cl (stereo not given) | -2.4 | 10.1 | -0.7 | 0.5 | 7.1
CS(=O)(=O)Nc1cccc(C2=NN(S(=O)(=O)c3ccc(F)cc3)C(c3cccs3)C2)c1 (stereo not given) | -3.5 | 31.2* | -8.0 | 3.7 | -7.9
COc1ccc(Cn2c(SCc3ccc(C(=O)NC(C)C)cc3)nc3cccnc32)cc1 | . | . | . | -0.4 | -2.0
CC(C)(C)c1ccc(OCC(=O)NNC(=O)C2CCCO2)cc1 (stereo not given) | -3.3 | 5.1 | 1.2 | -0.1 | -2.3
COc1cc(OC)c(C2=NOC(C(=O)NCc3cccnc3)C2)cc1Cl (stereo not given) | 3.4 | -1.3 | 54.4* | 0.0 | 2.4
CCOC(=O)c1c(C)[nH]c(CCC(=O)Nc2c(C)cccc2CC)c1C | . | . | . | -0.2 | 6.4
O=C(NCCc1nc2ccccc2[nH]1)c1cc([N+](=O)[O-])cc([N+](=O)[O-])c1 | 13.9 | -10.2 | 59.4* | -0.5 | 7.0
Cc1cc(C(=O)NCCN2CCN(c3cccc(Cl)c3)CC2)n(-c2ccccc2)n1 | -4.3 | 12.4 | -8.3 | -3.0 | -5.3
Cc1oc(-c2ccccc2)cc1C(=O)NC1CCN(Cc2ccccc2)CC1 | -12.0 | 69.4* | -6.8 | 0.0 | -9.8
Cc1[nH]c2ccccc2c1/C=N/NC(=O)c1cccc(F)c1 | -8.8 | -12.2 | -5.6 | -1.1 | -6.9

Compound activity as filed in PubChem.
